The target in assay [1] is Rap guanine nucleotide exchange factor 3 (Homo sapiens) (UniProt O95398). Briefly: Confirmatory qHTS for antagonist of cAMP-regulated guanine nucleotide exchange factor 3 (EPAC1) (AID 1645880). Further: nearly all actives have a fitted effect of over 55% in size. Further: potency means the concentration at half of the fitted maximal effect. To be noted: EPAC1 Rap1B-BODIPY-GDP exchange, fluorescence; series mostly up to 115 µM. The gist of the method:
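Released BODIPY-GDP fluoresces less than Rap1-bound BODIPY-GDP; the signal is followed at 480/540 nm at 5-min intervals over 30 min, after 5 min at room temperature. Reactions contain 100 nM EPAC1, 250 nM RAP1B-BODIPY-GDP and 50 uM GDP; results are normalized to ATA and DMSO.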
A general note: qHTS replaces the single test concentration by a dilution series.

The target is the same in assay [2]. Briefly: Confirmatory qHTS for agonist of cAMP-regulated guanine nucleotide exchange factor 3 (EPAC1) (AID 1645881). Further: nearly all actives have a fitted effect of over 75% in size. Further: potency means the concentration at half of the fitted maximal effect.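 On activation: EPAC1 catalysed release of BODIPY-GDP from Rap1B seen as fluorescence loss; 100% = effect of cAMP agonist control.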 As to conditions: EPAC1 Rap1B BODIPY-GDP exchange fluorescence; series mostly up to 154 µM.
Assay [3] has as its target Rap guanine nucleotide exchange factor 4 (Homo sapiens) (UniProt Q8WZA2). Briefly: Confirmatory qHTS for agonist of cAMP-regulated guanine nucleotide exchange factor 4 (EPAC2) (AID 1645884).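 Further: nucleotide exchange releases bodipy-GDP from Rap1 and this lowers its fluorescence; nearly all actives have a fitted effect of over 65% in size.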 Further: potency means the concentration at half of the fitted maximal effect. On activation: on the % scale 0 is the no-effect control and ±100 the full control effect. To be noted: EPAC2 GEF activity, Rap1B-BODIPY-GDP fluorescence; series mostly up to 154 µM.
Assay [4] shares this target. The assay can be described thus: Confirmatory qHTS for antagonist of cAMP-regulated guanine nucleotide exchange factor 4 (EPAC2) (AID 1645885). Further: nearly all actives have a fitted effect of over 25% in size. Further: potency means the concentration at half of the fitted maximal effect. On activity change, negative = inhibition: on the % scale 0 is the no-effect control and ±100 the full control effect. To be noted: EPAC2 Rap1B-BODIPY-GDP exchange fluorescence, biochemical; series mostly up to 12.7 µM.
For assay [5], the target named is Rap guanine nucleotide exchange factor 3 (Homo sapiens) (UniProt O95398). Briefly: Counterscreen qHTS for antagonist of cAMP-regulated guanine nucleotide exchange factor 3 (EPAC1) (AID 1645888). Further: % of control where 0% means no effect. To be noted: Rap1B-BODIPY-GDP nucleotide exchange, fluorescence; series mostly up to 154 µM. A digest of the protocol:
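Measured: fluorescence of BODIPY-GDP bound to Rap1B, which falls as exchange proceeds. Conditions include 50 uM competing GDP, 5 and 30 min reads, and a later cAMP challenge for antagonist detection.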
(A counterscreen serves to expose hits that act by an unwanted route or on another target.)

Records with an inconclusive call do not appear. Unmarked numbers belong to inactive results. The source made the active and inactive calls. The call rests on the fitted dose curve; in most records, active means well fitted curve in the direction sought with a large enough effect; inconclusive means small, poorly fitted or top-dose-only effect, or another doubt; inactive means no such curve, though single readings can be large; an effect the other way counts as inactive or inconclusive.

Sequence of Rap guanine nucleotide exchange factor 4 (Homo sapiens) (Q8WZA2 whole entry, looked up): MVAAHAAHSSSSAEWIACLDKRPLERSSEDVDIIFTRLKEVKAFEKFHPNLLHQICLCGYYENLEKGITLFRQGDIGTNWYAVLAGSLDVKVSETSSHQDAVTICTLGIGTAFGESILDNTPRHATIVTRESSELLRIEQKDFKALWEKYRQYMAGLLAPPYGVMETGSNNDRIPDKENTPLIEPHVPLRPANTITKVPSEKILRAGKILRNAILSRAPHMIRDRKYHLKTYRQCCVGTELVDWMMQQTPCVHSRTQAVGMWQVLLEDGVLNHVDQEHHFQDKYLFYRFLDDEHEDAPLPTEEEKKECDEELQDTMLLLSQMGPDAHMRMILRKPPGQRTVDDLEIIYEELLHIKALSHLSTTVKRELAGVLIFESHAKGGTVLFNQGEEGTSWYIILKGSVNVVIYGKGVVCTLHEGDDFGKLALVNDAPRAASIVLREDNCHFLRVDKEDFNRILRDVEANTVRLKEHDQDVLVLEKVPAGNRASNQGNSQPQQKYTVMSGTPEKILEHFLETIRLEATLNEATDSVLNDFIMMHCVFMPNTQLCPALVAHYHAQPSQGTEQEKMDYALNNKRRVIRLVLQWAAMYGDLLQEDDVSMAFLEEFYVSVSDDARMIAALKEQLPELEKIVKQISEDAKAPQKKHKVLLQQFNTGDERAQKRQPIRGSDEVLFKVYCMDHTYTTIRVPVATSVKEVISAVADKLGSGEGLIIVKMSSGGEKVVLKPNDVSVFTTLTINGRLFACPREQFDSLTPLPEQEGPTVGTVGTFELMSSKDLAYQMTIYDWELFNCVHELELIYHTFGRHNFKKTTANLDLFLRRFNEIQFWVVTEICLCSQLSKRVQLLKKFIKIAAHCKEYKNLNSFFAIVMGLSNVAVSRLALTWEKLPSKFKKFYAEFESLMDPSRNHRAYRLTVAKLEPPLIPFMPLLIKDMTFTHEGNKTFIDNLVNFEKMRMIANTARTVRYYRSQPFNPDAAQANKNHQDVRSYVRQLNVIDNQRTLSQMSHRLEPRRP
Sequence of Rap guanine nucleotide exchange factor 3 (Homo sapiens) (O95398 whole entry, looked up): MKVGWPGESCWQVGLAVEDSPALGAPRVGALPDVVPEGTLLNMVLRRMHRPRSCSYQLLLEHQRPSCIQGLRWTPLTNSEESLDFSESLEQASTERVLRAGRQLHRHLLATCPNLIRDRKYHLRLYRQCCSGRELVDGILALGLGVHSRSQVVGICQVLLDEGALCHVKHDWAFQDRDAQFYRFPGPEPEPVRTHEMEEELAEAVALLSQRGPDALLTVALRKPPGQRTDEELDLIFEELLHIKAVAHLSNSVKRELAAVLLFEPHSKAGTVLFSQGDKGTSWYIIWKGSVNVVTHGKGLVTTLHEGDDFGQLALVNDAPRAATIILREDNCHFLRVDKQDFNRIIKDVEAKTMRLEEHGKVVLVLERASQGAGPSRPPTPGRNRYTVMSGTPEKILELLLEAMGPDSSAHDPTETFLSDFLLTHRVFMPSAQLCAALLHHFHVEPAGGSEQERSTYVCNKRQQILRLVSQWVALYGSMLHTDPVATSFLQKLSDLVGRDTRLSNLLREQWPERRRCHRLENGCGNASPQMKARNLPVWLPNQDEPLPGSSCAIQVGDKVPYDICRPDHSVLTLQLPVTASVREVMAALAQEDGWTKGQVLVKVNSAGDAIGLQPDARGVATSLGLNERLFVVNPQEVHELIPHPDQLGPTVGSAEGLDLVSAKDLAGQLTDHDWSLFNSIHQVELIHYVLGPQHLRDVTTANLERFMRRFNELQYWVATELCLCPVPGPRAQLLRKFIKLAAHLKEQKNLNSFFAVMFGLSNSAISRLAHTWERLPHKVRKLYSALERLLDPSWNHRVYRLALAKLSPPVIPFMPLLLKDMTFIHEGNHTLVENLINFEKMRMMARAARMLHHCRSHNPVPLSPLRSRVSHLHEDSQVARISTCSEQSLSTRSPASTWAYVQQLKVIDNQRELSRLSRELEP

Turning to `CC(C)Cn1c(N)c(C(=O)NCC2CCCO2)c2nc3ccccc3nc21` (stereo not given), the Potency in assay [1] was 21.3 µM (active). Further, the Potency result in assay [2], in assay [3], in assay [4] and in assay [5] was “inactive” each time.

Consider `COc1ccc(-n2c(SCC(=O)Nc3nccs3)nc3c(c2=O)SC(C)C3)cc1` (stereo not given), for which the Potency entry in assay [1], in assay [2], in assay [3], in assay [4] and in assay [5] was “inactive” in each case.

`CN1CCN(CCC(=O)Nc2ccc(Cl)cc2)CC1`: the Potency entry in assay [1], in assay [2], in assay [3], in assay [4] and in assay [5] was “inactive” each time.

Turning to `COCCN(CCOC)Cc1cc(=O)oc2cc(C)c(C)cc12`, the Potency result in assay [1], in assay [2] and in assay [4] was “inactive” in each case. Further, in assay [3], the activation is 2.1% [at 17.1 µM, percent relative to cAMP agonist control]. The activity change, negative = inhibition in assay [5] is -13% [at 30.8 µM].

Turning to `CCN1C/C(=C/c2ccc(N3CCOCC3)cc2)C(=O)/C(=C/c2ccc(N3CCOCC3)cc2)C1`, the Potency result in assay [1] and in assay [5] was “inactive” throughout. For the same molecule, the Potency was 100 µM (active) in assay [2], 100 µM (active) in assay [3] and 67.5 µM (active) in assay [4].

For `NNc1nc2c(Cl)ccc(Cl)c2s1`, the Potency result in assay [1], in assay [2], in assay [3], in assay [4] and in assay [5] was “inactive” each time.

Consider `CCOC(=O)C1CCN(C(c2cc(OC)c(OC)c(OC)c2)c2sc3nc(C)nn3c2O)CC1` (stereo not given), for which the Potency entry in assay [1], in assay [2] and in assay [4] was “inactive” each time. In addition, in assay [3], the activation was 3.51% [at 17.1 µM, percent relative to cAMP agonist control]. Also, the activity change, negative = inhibition in assay [5] was -38.9% [at 30.8 µM].

As to `Cc1ccc(NC(=O)C2CCN(S(=O)(=O)c3ccc4c(c3)OCCCO4)CC2)nc1`, the Potency result in assay [1], in assay [2] and in assay [4] was “inactive” each time. Besides, the activation in assay [3] was 6.5% [at 17.1 µM, percent relative to cAMP agonist control]. For the same molecule, the activity change, negative = inhibition in assay [5] was 13.4% [at 30.8 µM].

Turning to `C=CCn1c(-c2ccc(S(=O)(=O)N3CCOCC3)cc2)csc1=Nc1ccccc1`, the Potency result in assay [1], in assay [2], in assay [3], in assay [4] and in assay [5] was “inactive” each time.

For the molecule `COc1ccc(OC)c(/C=C2\SC(=S)N(NS(=O)(=O)c3ccc(C)cc3)C2=O)c1`, the figures for the Potency in assay [1] and in assay [4] were 30.1 µM (active) and 47.8 µM (active), respectively. The Potency entry in assay [2], in assay [3] and in assay [5] was “inactive” throughout.

For the molecule `Cc1[nH]c2ccccc2c1C(c1ccccc1)c1cccs1` (stereo not given), the Potency entry in assay [1], in assay [2], in assay [3], in assay [4] and in assay [5] was “inactive” each time.

As to `CS(=O)(=O)Nc1ccc(C2=NN(C(=O)c3cccc(F)c3)C(c3cccs3)C2)cc1` (stereo not given), the Potency entry in assay [1], in assay [2], in assay [3], in assay [4] and in assay [5] was “inactive” each time.

With `Cc1ccc([C@H]2C(C(=O)O)=CC[C@@H](c3ccc(Cl)c(Cl)c3)N2S(=O)(=O)c2ccc(C)cc2)cc1`, the Potency in assay [1] is 56.2 µM (active). Also, the Potency result in assay [2] and in assay [4] was “inactive” in each case. Moreover, the activation in assay [3] is 12.8% [at 17.1 µM, percent relative to cAMP agonist control]. The activity change, negative = inhibition in assay [5] is -5.89% [at 30.8 µM].

As to `CC(C)(C)NC(=O)NC(=O)CN1CCc2ccccc21`, the Potency entry in assay [1], in assay [2] and in assay [4] was “inactive” throughout. The activation in assay [3] is 4.54% [at 17.1 µM, percent relative to cAMP agonist control]. The activity change, negative = inhibition in assay [5] was 5.54% [at 30.8 µM].

On to `CCOC(=O)Cn1c(=O)oc2cc(S(=O)(=O)Nc3c(C)cc(C)cc3C)ccc21`, for which the Potency entry in assay [1], in assay [2] and in assay [4] was “inactive” throughout. Also, in assay [3], the activation was 4.43% [at 17.1 µM, percent relative to cAMP agonist control]. The activity change, negative = inhibition in assay [5] was -16.5% [at 30.8 µM].

Consider `N#C/C(=C\c1ccc(O)c(O)c1)C(=O)Nc1cccc2ncccc12`, for which the Potency in assay [1] is 7.57 µM (active). In addition, the Potency result in assay [2], in assay [3], in assay [4] and in assay [5] was “inactive” in each case.

For `COc1cccc(OC)c1OC(=O)/C=C/c1ccc(C)o1`, the Potency result in assay [1], in assay [2] and in assay [4] was “inactive” each time. For the same molecule, in assay [3], the activation was -0.917% [at 17.1 µM, percent relative to cAMP agonist control]. Moreover, the activity change, negative = inhibition in assay [5] was -18.3% [at 30.8 µM].

Regarding `O=C(CSc1nnc(SCc2ccccc2)s1)N/N=C/C=C\c1ccco1`, the Potency in assay [1] was 42.6 µM (active). Moreover, the Potency entry in assay [2], in assay [3], in assay [4] and in assay [5] was “inactive” in each case.

As for `COc1cc(C)ccc1S(=O)(=O)N1CCCCCC1`, the Potency result in assay [1], in assay [2], in assay [3], in assay [4] and in assay [5] was “inactive” each time.

Turning to `O=C1NC(=Nc2ccccc2)S/C1=C\C=C\c1ccco1`, the Potency in assay [1] was 16.9 µM (active). Further, the Potency entry in assay [2], in assay [3], in assay [4] and in assay [5] was “inactive” each time.

`O=C(OCC(=O)N1CCCC1=O)c1cc(Cl)ccc1O`: the Potency result in assay [1], in assay [2], in assay [3], in assay [4] and in assay [5] was “inactive” each time.

As to `COc1cc(OC)c(NC(=O)N2CCC(CN3CCOCC3)CC2)cc1Cl`, the Potency entry in assay [1], in assay [2], in assay [3], in assay [4] and in assay [5] was “inactive” throughout.

With `Cc1ccc(NC(=O)CN(C)C(=O)COC(=O)C2=COCCO2)cc1`, the Potency entry in assay [1], in assay [2] and in assay [4] was “inactive” throughout. Besides, the activation in assay [3] was 6.32% [at 17.1 µM, percent relative to cAMP agonist control]. For the same molecule, the activity change, negative = inhibition in assay [5] is -1.81% [at 30.8 µM].

As for `N#Cc1c(NC(=O)c2ccccc2)sc2c1CCCCC2`, the Potency result in assay [1], in assay [2] and in assay [4] was “inactive” in each case. Further, the activation in assay [3] was 10.4% [at 17.1 µM, percent relative to cAMP agonist control]. The activity change, negative = inhibition in assay [5] was 2.87% [at 30.8 µM].

The values above are taken from PubChem BioAssay (NCATS).
